These results are taken from PMC7862700, “An all-to-all approach to the identification of sequence-specific readers for epigenetic DNA modifications on cytosine”.

What all share (experiment): DAPPL (digital affinity profiling via proximity ligation, sequencing); 10 mM Tris-HCl pH 7.5, 50 mM NaCl, 1 mM DTT, 4% glycerol, room temperature, 30 min; GST-TFs on glutathione beads, 16-mer random dsDNA library, 0.1% formaldehyde crosslink after washing; high values mean tight binding
What all share (details): protein: recombinant; tags: N-terminal GST; dsDNA, one strand shown

One assay deals with T1, FLI1 (Homo sapiens, UniProt Q01543 1-452).
T1 sequence: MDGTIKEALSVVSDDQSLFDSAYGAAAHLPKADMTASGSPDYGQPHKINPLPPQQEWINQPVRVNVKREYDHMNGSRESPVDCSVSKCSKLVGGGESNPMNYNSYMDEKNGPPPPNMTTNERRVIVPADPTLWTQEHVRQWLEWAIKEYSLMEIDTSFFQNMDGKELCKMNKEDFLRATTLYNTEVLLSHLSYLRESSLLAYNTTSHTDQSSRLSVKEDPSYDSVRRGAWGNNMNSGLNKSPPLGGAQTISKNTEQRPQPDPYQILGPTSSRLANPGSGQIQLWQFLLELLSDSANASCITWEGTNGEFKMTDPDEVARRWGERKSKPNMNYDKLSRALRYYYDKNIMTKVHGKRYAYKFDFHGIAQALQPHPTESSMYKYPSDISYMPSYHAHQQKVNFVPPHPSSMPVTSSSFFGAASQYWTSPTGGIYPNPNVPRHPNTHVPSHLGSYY
The essentials: (§1)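 Beads coated with glutathione captured GST-fused human transcription factors that had been expressed in yeast, and the factors were then given DNA barcodes and pooled with a tag-only sample. The pools were incubated with 200 nmole of a random double-stranded 16-mer DNA library in Tris/NaCl/DTT/glycerol buffer for 30 min at room temperature, washed, crosslinked with 0.1% formaldehyde and proximity-ligated with BsaI/T4 ligase at 37 °C for 1 h. PCR amplification and Illumina NextSeq500 sequencing came last. Binding signal is each hexamer's read frequency for a factor divided by its frequency for the tag-only sample.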

The target of another assay is T2, ELK1 (Homo sapiens, UniProt P19419 1-428).
T2 sequence: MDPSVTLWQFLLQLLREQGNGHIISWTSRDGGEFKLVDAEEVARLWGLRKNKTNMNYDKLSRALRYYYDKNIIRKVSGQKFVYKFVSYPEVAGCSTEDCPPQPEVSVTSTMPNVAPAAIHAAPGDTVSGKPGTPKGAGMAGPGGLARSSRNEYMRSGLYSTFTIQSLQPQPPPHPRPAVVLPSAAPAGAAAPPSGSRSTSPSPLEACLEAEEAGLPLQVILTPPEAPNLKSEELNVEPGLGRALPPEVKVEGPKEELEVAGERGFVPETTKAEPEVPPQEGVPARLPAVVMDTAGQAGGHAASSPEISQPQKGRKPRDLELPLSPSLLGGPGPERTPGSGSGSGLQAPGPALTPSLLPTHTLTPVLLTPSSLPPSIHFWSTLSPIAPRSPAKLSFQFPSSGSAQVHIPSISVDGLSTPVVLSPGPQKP
The essentials:
as §1

The next assay deals with T3, GABPA (Homo sapiens, UniProt Q06546 1-454).
T3 sequence: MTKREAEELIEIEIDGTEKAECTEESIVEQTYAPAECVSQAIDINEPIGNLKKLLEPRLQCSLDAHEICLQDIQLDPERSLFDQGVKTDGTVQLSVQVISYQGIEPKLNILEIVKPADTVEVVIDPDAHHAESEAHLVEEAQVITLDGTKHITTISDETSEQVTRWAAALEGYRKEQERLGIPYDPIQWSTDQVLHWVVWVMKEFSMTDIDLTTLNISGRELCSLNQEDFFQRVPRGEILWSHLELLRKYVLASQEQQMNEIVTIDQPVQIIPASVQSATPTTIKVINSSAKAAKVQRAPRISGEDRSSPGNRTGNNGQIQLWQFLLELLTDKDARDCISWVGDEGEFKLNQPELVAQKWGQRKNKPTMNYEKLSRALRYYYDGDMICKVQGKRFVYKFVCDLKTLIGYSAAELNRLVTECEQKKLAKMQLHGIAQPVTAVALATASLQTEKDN
The gist of the method:
as §1

For a further assay, the target named is T4, ERG (Homo sapiens, UniProt P11308 1-479).
T4 sequence: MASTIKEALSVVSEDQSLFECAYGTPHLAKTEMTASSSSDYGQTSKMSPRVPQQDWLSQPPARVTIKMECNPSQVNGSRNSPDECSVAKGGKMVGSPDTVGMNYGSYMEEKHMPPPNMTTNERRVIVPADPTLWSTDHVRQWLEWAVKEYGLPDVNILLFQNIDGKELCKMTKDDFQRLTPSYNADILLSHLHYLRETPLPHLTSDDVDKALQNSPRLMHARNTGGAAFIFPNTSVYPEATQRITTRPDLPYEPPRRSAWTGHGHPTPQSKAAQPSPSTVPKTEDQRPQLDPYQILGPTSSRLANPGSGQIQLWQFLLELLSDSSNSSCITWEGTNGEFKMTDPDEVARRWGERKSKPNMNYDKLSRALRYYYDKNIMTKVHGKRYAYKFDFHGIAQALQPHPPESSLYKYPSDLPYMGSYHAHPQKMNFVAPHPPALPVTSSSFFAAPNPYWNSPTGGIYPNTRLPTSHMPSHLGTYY
The essentials:
as §1

Another assay concerns the target ELF1 (Homo sapiens, UniProt P32519 1-619). The essentials:
as §1

The next assay concerns the target T5, EHF (Homo sapiens, UniProt Q9NZC4 1-300).
T5 sequence: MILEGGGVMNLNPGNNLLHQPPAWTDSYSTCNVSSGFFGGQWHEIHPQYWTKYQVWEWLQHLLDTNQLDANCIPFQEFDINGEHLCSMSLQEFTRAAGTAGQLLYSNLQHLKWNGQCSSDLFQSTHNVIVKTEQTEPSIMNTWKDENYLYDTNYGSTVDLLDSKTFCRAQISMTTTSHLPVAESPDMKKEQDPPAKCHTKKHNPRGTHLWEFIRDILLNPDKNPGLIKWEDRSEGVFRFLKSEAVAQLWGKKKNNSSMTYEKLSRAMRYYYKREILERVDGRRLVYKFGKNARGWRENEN
The gist of the method: as §1

Another assay concerns the target SPI1 (Homo sapiens, UniProt P17947 1-270). The gist of the method:
as §1

Another assay addresses SPIB (Homo sapiens, UniProt Q01892 1-262). The essentials: as §1
In another assay the target is T6, ELK3 (Homo sapiens, UniProt P41970 1-407).
T6 sequence: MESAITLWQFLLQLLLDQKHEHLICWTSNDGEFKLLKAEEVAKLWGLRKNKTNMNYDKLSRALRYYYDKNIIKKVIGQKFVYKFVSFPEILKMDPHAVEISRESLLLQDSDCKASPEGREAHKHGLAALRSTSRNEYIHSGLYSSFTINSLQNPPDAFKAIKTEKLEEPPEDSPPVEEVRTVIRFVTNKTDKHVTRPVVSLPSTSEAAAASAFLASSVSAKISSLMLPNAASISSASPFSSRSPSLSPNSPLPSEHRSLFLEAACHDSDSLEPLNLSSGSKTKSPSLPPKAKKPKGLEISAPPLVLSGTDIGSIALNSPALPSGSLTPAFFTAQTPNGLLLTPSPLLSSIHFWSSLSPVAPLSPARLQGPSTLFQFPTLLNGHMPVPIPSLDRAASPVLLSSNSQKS
The essentials:
as §1

The target in a further assay is T7, FEV (Homo sapiens, UniProt Q99581 1-238).
T7 sequence: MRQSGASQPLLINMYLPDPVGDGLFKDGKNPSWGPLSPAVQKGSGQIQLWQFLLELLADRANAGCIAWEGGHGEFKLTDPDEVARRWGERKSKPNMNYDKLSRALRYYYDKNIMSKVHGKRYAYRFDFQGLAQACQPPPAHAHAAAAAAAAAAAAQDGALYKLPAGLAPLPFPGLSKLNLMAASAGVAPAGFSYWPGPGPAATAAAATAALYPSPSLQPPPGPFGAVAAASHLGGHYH
The essentials:
as §1

The target of a further assay is ETV5 (Homo sapiens, UniProt P41161 1-510). The gist of the method:
as §1

The target of the next assay is T8, SPIC (Homo sapiens, UniProt Q8N5J4 1-248).
T8 sequence: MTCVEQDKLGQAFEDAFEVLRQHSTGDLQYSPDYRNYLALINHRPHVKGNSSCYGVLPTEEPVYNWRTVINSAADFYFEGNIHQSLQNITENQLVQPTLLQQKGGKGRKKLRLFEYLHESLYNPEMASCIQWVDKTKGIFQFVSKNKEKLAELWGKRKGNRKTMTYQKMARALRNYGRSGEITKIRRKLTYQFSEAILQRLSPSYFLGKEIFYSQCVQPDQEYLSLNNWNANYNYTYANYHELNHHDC
The gist of the method:
as §1

For a further assay, the target named is ELF4 (Homo sapiens, UniProt Q99607 1-663). The gist of the method:
as §1

The target in the next assay is ETV1 (Homo sapiens, UniProt P50549 1-477). The gist of the method:
as §1

For the next assay, the target named is T9, ERF (Homo sapiens, UniProt P50548 1-548).
T9 sequence: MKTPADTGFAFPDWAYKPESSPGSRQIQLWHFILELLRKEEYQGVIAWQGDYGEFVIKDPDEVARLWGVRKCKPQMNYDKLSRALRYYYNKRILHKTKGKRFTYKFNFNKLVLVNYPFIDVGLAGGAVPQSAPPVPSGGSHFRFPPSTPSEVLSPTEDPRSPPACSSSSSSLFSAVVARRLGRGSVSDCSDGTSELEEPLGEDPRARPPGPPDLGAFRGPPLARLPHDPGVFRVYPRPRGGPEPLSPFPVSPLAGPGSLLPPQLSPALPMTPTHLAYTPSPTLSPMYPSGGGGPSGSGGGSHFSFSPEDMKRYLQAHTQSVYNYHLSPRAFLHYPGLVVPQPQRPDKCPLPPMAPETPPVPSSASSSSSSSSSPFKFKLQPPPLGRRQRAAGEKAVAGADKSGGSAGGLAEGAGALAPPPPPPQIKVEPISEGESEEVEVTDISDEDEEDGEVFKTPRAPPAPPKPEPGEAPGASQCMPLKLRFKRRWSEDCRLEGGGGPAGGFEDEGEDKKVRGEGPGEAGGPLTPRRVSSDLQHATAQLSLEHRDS
The essentials: as §1

Another assay concerns the target T10, ETV3L (Homo sapiens, UniProt Q6ZN32 1-361).
T10 sequence: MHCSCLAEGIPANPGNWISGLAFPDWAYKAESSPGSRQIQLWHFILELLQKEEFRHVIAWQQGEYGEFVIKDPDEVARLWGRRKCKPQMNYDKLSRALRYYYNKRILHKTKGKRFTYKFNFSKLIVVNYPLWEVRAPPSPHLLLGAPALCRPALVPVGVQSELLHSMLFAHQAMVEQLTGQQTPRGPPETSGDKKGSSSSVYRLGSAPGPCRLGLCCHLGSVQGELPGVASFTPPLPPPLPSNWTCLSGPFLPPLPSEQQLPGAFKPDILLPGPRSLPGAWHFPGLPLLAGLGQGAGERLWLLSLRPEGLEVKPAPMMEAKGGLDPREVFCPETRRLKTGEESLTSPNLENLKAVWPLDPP
The gist of the method: as §1

A further assay deals with T11, ETS2 (Homo sapiens, UniProt P15036 1-469).
T11 sequence: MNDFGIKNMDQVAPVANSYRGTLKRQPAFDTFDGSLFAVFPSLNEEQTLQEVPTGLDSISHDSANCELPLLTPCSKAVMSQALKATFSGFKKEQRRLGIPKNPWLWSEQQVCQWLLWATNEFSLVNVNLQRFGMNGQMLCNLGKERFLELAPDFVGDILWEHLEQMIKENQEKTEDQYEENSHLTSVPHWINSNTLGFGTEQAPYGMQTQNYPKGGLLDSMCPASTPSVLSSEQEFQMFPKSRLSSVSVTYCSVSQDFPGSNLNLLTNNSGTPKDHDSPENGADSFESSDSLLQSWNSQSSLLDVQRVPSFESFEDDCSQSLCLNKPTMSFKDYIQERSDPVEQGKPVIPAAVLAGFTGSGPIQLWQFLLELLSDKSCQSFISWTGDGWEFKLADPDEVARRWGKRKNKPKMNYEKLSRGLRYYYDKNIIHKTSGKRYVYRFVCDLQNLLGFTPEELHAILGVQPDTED
The essentials:
as §1

The next assay has as its target T12, ELF5 (Homo sapiens, UniProt Q9UKW6-2 1-255).
T12 sequence: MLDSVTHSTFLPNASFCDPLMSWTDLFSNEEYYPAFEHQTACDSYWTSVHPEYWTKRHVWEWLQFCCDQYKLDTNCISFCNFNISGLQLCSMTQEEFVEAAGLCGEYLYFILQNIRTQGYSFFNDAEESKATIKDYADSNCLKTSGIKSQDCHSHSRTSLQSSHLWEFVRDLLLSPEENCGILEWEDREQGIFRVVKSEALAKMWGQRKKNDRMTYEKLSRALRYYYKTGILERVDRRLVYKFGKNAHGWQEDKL
The essentials: as §1

For another assay, the target named is T13, ETV3 (Homo sapiens, UniProt P41162-2 1-143).
T13 sequence: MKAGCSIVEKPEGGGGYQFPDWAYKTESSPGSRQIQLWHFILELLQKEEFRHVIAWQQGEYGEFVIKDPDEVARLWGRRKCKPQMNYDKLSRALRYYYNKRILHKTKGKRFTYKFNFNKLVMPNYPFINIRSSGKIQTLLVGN
The essentials:
as §1

The target of the next assay is ETV6 (Homo sapiens, UniProt P41212 1-452). The gist of the method:
as §1

Sequence of ETV1 (P50549 whole entry): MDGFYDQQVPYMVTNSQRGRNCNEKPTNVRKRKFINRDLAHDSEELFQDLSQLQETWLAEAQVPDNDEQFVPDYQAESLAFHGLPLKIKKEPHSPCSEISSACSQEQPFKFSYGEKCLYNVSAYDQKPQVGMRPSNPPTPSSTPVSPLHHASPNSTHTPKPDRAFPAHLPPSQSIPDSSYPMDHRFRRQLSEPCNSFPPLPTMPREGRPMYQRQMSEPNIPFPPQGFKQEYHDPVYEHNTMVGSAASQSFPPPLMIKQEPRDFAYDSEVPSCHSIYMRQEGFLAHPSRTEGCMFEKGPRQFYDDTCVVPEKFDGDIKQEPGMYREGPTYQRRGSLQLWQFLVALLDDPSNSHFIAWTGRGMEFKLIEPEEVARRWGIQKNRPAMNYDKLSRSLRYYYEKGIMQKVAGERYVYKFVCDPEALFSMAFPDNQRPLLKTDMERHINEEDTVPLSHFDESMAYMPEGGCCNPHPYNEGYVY
Sequence of ETV5 (P41161 whole entry): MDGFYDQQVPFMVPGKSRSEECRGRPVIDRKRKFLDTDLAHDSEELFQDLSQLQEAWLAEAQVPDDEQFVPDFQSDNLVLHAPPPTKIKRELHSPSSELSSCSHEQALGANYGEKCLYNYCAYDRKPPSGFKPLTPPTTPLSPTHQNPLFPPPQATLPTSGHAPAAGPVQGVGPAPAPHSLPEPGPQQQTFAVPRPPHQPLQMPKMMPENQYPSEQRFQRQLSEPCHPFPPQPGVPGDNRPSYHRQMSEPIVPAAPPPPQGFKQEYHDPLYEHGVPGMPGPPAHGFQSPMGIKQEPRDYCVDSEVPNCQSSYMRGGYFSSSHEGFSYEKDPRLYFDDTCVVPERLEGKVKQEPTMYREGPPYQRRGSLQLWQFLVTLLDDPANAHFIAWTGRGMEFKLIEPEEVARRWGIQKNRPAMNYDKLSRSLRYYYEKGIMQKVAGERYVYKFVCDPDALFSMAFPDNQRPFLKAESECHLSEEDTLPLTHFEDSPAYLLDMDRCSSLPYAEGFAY
Sequence of SPIB (Q01892 whole entry): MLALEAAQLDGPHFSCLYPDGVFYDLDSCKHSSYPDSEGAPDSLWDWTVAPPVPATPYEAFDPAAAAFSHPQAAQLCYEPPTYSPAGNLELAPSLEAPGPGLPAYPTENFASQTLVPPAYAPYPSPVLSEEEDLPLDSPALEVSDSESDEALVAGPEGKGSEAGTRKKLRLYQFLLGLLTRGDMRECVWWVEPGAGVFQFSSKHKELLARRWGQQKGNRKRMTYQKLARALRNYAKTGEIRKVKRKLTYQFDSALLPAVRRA
Sequence of ELF1 (P32519 whole entry): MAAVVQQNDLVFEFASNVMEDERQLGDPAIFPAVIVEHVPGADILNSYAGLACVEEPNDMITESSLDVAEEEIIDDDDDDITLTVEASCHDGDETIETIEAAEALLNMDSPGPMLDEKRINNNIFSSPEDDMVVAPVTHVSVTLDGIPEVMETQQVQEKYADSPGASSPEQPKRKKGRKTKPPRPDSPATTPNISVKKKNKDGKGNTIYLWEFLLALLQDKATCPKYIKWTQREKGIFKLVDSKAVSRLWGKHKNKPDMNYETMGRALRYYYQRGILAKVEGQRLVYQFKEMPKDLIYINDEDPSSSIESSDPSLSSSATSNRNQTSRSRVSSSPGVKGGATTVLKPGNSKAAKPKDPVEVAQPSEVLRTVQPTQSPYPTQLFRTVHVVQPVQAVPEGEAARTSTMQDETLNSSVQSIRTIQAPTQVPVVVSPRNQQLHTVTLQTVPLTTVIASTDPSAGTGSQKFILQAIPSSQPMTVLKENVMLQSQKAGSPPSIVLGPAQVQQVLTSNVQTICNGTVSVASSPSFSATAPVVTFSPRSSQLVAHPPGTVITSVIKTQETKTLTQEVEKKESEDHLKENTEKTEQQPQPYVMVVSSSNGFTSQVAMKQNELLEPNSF
Sequence of ETV6 (P41212 whole entry): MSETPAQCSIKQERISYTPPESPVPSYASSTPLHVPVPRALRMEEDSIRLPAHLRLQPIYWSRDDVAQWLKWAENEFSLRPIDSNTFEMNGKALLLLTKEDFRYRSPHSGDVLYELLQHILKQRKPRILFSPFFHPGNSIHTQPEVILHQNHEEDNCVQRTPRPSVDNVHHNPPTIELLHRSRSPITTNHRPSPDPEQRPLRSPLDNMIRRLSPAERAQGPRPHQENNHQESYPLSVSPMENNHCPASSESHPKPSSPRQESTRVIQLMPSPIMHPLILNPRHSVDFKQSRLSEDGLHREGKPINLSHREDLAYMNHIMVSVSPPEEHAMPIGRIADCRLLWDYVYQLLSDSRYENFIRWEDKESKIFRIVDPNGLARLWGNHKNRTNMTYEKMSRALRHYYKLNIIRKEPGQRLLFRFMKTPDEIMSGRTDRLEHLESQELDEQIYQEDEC
Sequence of ELF4 (Q99607 whole entry): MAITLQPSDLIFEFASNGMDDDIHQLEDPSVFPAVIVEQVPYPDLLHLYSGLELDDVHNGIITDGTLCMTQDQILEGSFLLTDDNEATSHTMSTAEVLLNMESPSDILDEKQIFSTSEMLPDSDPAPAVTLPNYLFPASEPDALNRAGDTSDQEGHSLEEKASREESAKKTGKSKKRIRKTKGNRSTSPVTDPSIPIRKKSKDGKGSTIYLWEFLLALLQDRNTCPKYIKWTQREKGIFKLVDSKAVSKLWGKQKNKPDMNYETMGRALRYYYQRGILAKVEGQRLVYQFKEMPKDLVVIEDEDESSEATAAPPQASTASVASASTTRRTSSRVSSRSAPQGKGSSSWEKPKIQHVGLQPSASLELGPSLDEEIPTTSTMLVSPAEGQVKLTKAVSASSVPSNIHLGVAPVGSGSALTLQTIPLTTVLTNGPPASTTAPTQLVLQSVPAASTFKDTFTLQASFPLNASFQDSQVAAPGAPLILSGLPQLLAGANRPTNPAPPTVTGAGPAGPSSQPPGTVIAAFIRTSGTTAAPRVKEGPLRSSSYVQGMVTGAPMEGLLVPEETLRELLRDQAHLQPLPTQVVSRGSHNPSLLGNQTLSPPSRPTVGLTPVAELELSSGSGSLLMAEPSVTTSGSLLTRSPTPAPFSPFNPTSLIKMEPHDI

Consider GAAGTC, for which the binding signal in the assay with FLI1 is 1.15 fold enrichment (6-mer frequency, TF over GST control); in the assay with ELK1, 1.2 fold enrichment (6-mer frequency, TF over GST control); with GABPA, 1.04 fold enrichment (6-mer frequency, TF over GST control); with ERG, 1.33 fold enrichment (6-mer frequency, TF over GST control); with ELF1, 1.1 fold enrichment (6-mer frequency, TF over GST control); in the assay with EHF, 1.13 fold enrichment (6-mer frequency, TF over GST control). In addition, the binding signal is 1.51 fold enrichment (6-mer frequency, TF over GST control) with SPI1; 1.22 fold enrichment (6-mer frequency, TF over GST control) in the assay with SPIB; 1.19 fold enrichment (6-mer frequency, TF over GST control) in the assay with ELK3; 1.22 fold enrichment (6-mer frequency, TF over GST control) with FEV; 1.17 fold enrichment (6-mer frequency, TF over GST control) in the assay with ETV5; 1.23 fold enrichment (6-mer frequency, TF over GST control) with SPIC. Moreover, the binding signal in the assay with ELF4 was 1.08 fold enrichment (6-mer frequency, TF over GST control); in the assay with ETV1, 1.22 fold enrichment (6-mer frequency, TF over GST control); with ERF, 1.11 fold enrichment (6-mer frequency, TF over GST control); with ETV3L, 1.14 fold enrichment (6-mer frequency, TF over GST control); with ETS2 it was 1.19 fold enrichment (6-mer frequency, TF over GST control); with ELF5 it was 1.26 fold enrichment (6-mer frequency, TF over GST control). Besides, the binding signal was 1.21 fold enrichment (6-mer frequency, TF over GST control) with ETV3 and 1.22 fold enrichment (6-mer frequency, TF over GST control) in the assay with ETV6.
